Results: ChEMBL document CHEMBL1961873, “Compounds: GSK PKIS; Assays: Nanosyn kinase panel” (2012)

How the values were obtained:
[1] = biological target: Serine/threonine-protein kinase pim-2 (Homo sapiens) (UniProt Q9P1W9); conditions: at 1 µM;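 further: each value is a mean of the inhibition measurements against the kinase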
[2] = biological target: Serine/threonine-protein kinase pim-3 (Homo sapiens) (UniProt Q86V86); conditions: at 0.1 µM
[3] = biological target: Serine/threonine-protein kinase pim-3 (Homo sapiens) (UniProt Q86V86); conditions: at 1 µM
[4] = biological target: T1, MAP kinase-activated protein kinase 5 (Homo sapiens) (UniProt Q8IW41); conditions: at 0.1 µM
T1 sequence (whole entry): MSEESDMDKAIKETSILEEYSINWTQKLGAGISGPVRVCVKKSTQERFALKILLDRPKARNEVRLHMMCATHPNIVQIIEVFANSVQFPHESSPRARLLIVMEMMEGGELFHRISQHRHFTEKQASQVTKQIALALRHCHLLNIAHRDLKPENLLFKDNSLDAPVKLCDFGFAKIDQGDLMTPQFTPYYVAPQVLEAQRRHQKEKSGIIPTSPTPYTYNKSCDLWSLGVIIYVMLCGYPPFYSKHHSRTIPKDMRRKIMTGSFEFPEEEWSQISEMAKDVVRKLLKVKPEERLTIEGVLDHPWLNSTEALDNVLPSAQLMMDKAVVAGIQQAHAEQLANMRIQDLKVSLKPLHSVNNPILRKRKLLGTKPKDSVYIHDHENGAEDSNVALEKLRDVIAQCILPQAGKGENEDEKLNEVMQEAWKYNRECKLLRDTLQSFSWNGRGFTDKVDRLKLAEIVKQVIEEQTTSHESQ

[5] = biological target: T1, MAP kinase-activated protein kinase 5 (Homo sapiens); conditions: at 1 µM
[6] = biological target: Serine/threonine-protein kinase SIK1 (Homo sapiens) (UniProt P57059); conditions: at 0.1 µM
[7] = biological target: Serine/threonine-protein kinase SIK1 (Homo sapiens) (UniProt P57059); conditions: at 1 µM
[8] = biological target: Serine/threonine-protein kinase SIK2 (Homo sapiens) (UniProt Q9H0K1); conditions: at 0.1 µM
[9] = biological target: Serine/threonine-protein kinase SIK2 (Homo sapiens) (UniProt Q9H0K1); conditions: at 1 µM
[10] = biological target: T2, Serine/threonine-protein kinase TBK1 (Homo sapiens) (UniProt Q9UHD2); conditions: at 0.1 µM
T2 sequence (whole entry): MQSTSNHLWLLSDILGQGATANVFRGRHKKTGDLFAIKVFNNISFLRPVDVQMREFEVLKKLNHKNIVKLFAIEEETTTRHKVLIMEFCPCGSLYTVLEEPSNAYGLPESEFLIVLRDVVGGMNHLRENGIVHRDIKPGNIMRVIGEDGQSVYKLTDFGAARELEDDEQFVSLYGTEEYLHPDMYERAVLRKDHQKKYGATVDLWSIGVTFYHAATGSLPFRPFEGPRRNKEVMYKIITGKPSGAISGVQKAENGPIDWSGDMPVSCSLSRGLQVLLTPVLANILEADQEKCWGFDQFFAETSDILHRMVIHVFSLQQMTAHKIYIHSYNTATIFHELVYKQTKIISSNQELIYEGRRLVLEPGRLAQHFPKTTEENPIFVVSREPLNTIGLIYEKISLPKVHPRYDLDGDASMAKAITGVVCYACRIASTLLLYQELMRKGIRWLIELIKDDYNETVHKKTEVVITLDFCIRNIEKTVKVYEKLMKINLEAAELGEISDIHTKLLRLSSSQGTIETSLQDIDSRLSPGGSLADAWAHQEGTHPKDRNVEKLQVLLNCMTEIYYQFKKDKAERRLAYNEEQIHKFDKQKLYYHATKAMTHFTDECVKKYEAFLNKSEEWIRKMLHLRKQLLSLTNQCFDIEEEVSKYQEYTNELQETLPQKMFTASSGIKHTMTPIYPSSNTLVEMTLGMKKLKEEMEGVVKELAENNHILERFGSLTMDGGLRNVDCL

[11] = biological target: T2, Serine/threonine-protein kinase TBK1 (Homo sapiens); conditions: at 1 µM
[12] = biological target: T3, Testis-specific serine/threonine-protein kinase 1 (Homo sapiens) (UniProt Q9BXA7); conditions: at 0.1 µM
T3 sequence (whole entry): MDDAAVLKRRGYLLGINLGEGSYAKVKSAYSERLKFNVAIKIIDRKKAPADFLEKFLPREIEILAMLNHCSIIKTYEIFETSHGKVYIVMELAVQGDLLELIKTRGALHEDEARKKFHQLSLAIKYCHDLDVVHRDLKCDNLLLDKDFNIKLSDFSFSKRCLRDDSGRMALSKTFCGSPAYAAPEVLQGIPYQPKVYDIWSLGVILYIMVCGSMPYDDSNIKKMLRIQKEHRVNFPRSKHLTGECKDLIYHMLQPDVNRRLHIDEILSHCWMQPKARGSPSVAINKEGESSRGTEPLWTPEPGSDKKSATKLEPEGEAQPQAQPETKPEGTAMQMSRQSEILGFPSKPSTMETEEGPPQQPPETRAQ

[13] = biological target: T3, Testis-specific serine/threonine-protein kinase 1 (Homo sapiens); conditions: at 1 µM
[14] = biological target: T4, Testis-specific serine/threonine-protein kinase 2 (Homo sapiens) (UniProt Q96PF2); conditions: at 0.1 µM
T4 sequence (whole entry): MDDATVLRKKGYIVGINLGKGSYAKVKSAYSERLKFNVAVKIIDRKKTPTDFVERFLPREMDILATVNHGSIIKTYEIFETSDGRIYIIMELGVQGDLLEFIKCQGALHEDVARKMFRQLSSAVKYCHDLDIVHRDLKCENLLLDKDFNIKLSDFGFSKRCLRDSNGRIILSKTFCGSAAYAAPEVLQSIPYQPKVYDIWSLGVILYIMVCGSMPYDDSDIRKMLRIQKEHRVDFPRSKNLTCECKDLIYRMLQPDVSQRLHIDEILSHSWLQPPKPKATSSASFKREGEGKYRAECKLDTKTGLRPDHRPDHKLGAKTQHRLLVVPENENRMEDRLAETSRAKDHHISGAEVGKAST

[15] = biological target: T4, Testis-specific serine/threonine-protein kinase 2 (Homo sapiens); conditions: at 1 µM
[16] = biological target: Casein kinase I isoform alpha (Homo sapiens) (UniProt P48729); conditions: at 0.1 µM
[17] = biological target: Casein kinase I isoform alpha (Homo sapiens) (UniProt P48729); conditions: at 1 µM
[18] = biological target: Casein kinase I isoform gamma-1 (Homo sapiens) (UniProt Q9HCP0); conditions: at 0.1 µM
[19] = biological target: Casein kinase I isoform gamma-1 (Homo sapiens) (UniProt Q9HCP0); conditions: at 1 µM
[20] = biological target: Casein kinase I isoform gamma-2 (Homo sapiens) (UniProt P78368); conditions: at 0.1 µM;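 further: values are mean inhibition figures reported as part of the GSK PKIS dataset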
Sequence of Casein kinase I isoform gamma-2 (Homo sapiens) (P78368 whole entry, looked up, canonical isoform): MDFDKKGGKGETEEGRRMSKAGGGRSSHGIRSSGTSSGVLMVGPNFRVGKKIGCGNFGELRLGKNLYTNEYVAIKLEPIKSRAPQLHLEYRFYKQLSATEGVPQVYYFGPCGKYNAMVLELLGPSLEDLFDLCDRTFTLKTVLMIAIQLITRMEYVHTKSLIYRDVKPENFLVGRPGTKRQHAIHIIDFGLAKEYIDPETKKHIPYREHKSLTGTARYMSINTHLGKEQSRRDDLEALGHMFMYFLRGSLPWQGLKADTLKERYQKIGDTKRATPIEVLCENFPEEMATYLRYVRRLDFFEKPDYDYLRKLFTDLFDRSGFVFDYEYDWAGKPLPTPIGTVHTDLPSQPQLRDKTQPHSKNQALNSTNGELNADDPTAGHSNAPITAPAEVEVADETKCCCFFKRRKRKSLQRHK

Sequence of Serine/threonine-protein kinase SIK2 (Homo sapiens) (Q9H0K1 whole entry, looked up): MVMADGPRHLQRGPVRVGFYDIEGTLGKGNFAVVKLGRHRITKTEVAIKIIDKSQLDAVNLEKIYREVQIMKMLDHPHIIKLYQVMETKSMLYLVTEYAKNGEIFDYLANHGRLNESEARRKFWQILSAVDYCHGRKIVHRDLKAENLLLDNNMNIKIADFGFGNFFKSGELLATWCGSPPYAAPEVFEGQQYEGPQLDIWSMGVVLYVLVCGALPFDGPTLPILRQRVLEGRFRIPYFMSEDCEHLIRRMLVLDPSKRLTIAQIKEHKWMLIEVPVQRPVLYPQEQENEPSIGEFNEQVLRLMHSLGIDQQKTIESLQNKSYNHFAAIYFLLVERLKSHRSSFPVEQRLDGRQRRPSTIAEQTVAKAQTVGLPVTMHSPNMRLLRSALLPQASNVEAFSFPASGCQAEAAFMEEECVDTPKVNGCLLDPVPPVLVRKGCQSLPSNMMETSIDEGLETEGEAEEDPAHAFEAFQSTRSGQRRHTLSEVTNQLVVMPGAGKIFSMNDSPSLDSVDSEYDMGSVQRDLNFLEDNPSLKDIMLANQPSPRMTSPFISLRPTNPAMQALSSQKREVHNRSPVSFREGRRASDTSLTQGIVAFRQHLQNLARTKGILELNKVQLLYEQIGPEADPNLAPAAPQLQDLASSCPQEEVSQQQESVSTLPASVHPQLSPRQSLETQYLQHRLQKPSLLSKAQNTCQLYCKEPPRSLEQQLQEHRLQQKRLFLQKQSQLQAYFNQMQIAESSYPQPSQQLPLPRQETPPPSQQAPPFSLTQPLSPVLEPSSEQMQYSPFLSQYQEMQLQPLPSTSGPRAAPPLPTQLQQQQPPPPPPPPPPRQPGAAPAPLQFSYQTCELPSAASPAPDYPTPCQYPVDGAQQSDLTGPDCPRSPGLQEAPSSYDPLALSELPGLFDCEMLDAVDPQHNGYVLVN
Sequence of Casein kinase I isoform gamma-1 (Homo sapiens) (Q9HCP0 whole entry, looked up, canonical isoform): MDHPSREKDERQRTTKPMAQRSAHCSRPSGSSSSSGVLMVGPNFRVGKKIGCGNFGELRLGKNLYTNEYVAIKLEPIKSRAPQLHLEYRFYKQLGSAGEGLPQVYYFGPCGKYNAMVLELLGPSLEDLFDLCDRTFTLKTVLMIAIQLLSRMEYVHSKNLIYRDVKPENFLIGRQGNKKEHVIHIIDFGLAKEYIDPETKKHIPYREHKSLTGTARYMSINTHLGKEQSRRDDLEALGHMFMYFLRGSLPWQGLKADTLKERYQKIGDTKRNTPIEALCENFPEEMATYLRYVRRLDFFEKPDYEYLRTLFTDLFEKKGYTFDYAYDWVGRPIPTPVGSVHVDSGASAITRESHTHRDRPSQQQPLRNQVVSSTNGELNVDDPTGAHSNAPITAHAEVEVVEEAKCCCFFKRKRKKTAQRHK
Sequence of Serine/threonine-protein kinase SIK1 (Homo sapiens) (P57059 whole entry): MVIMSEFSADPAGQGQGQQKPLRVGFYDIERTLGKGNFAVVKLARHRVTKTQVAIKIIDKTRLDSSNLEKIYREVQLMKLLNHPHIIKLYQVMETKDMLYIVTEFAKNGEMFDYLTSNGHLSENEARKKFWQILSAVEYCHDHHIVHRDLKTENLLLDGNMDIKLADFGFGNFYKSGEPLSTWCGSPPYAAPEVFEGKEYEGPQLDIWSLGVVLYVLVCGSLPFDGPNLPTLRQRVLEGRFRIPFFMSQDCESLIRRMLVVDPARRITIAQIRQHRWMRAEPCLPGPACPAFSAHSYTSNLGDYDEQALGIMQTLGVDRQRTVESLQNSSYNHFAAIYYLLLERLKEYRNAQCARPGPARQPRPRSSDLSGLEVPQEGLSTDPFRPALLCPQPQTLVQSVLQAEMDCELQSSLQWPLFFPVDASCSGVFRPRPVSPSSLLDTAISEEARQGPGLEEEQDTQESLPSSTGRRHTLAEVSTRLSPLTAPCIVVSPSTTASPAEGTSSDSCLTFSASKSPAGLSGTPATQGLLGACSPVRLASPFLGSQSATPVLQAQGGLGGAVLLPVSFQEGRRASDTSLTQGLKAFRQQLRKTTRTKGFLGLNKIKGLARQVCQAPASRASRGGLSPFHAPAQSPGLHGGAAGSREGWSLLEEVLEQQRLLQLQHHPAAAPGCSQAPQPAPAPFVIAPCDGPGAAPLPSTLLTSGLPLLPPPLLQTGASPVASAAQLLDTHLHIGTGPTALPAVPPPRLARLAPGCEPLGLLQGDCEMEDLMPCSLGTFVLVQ
Sequence of Casein kinase I isoform alpha (Homo sapiens) (P48729 2-337 limits assumed): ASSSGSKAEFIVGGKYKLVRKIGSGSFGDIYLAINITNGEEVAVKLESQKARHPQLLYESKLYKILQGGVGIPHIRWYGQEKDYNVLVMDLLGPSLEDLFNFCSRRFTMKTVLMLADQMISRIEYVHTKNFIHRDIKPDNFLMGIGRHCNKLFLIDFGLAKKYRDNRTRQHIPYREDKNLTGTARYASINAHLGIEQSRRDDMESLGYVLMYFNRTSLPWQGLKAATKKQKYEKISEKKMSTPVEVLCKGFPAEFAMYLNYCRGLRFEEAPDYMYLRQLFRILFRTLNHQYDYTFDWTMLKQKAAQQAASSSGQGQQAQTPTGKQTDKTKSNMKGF
Sequence of Serine/threonine-protein kinase pim-2 (Homo sapiens) (Q9P1W9 whole entry, looked up): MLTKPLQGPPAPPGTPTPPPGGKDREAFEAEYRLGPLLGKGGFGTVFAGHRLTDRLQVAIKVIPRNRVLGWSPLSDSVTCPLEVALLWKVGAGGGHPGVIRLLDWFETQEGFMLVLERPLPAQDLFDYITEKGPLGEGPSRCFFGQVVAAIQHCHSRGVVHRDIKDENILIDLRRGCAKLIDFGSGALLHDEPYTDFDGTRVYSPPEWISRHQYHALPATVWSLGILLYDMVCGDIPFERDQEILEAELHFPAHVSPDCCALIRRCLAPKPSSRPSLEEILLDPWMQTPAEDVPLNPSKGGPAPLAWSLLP

| SMILES | inhibition [1] | inhibition [2] | inhibition [3] | inhibition [4] | inhibition [5] | inhibition [6] | inhibition [7] | inhibition [8] | inhibition [9] | inhibition [10] | inhibition [11] | inhibition [12] | inhibition [13] | inhibition [14] | inhibition [15] | inhibition [16] | inhibition [17] | inhibition [18] | inhibition [19] | inhibition [20] |
| --- | --- | --- | --- | --- | --- | --- | --- | --- | --- | --- | --- | --- | --- | --- | --- | --- | --- | --- | --- | --- |
| CN(C)C(=O)O[C@@H]1CN[C@@H](C#Cc2cc3ncnc(Nc4ccc(OCc5cccc(F)c5)c(Cl)c4)c3s2)C1 | 0.58% | -0.21% | -1.29% | -0.43% | -2.16% | 0.03% | 3.96% | -0.41% | 10.1% | 4.03% | 2.9% | -0.67% | -0.36% | -0.92% | -1.41% | 9.15% | 6.58% | 2% | 6.01% | 1.45% |
| C[C@@H](Oc1cc(-n2cnc3ccc(OCC4CCN(C)CC4)cc32)sc1C(N)=O)c1ccccc1C(F)(F)F | 1.56% | 8.51% | 47.6% | -0.8% | -1.08% | 13.5% | 65.6% | 6.88% | 30.3% | -2.73% | -1.33% | 1.47% | 22.4% | -1.17% | -0.35% | -4.16% | -1.43% | -1.72% | -1.25% | -1.74% |
| NS(=O)(=O)c1ccc(NC=C2C(=O)Nc3ccc4ncsc4c32)cc1 | 5.46% | 2.4% | 13.1% | 2.33% | 13.9% | 5.99% | 34.1% | 9.07% | 40.7% | 13.4% | 65.6% | 8.91% | 33.5% | 2.62% | 3.73% | 4.2% | 22.3% | 5.22% | 18.2% | 3.58% |
| Cc1nc(-c2ccccc2)n2nc(NCCCN3CCOCC3)ncc12 | 0.05% | -0.2% | 1.5% | 0.74% | 0.74% | 3.53% | 5.24% | -0.49% | 4.81% | 1.18% | 6.52% | 0.26% | 3.44% | 0.32% | 0.77% | 1.74% | 8.04% | 2.06% | 2.66% | 2.09% |
| COc1cc2ncnc(Nc3ccc(C)c(O)c3)c2cc1OC | 2.78% | 2.48% | 4.22% | 3.96% | 2.36% | 5.14% | 33.2% | 7.06% | 18.9% | 1.88% | 5.95% | 3.91% | 3.21% | 1.77% | 2.03% | 4.56% | 5.91% | 4.01% | 4.87% | 4.2% |
| Nc1nccc(-c2c(-c3ccc(F)cc3)nn3cc(C(F)(F)F)ccc23)n1 | 0.77% | 0.74% | 0.92% | 0.34% | 0.16% | -0.43% | 1.61% | -1.04% | -1.57% | -2.75% | -0.2% | 0.37% | 1.13% | 0.32% | -0.24% | 0.88% | 10.8% | 0.74% | 2.65% | 0.3% |
| c1ccc(Nc2ncc(-c3ccccc3)o2)cc1 | -0.45% | 0.11% | 2.31% | 2.01% | 1.68% | 3.63% | 12.6% | 7.32% | 13.8% | 5.72% | 5.74% | 5.73% | 6.03% | 2.44% | 3.66% | 4.02% | 7.73% | 3.94% | 5.22% | 3.32% |
